Assay outcomes (PubChem)
This is a sample that favours compounds with a hit; in the whole collection about 1.6% have one here.
KCNQ2 inh – inhibitors of rat KCNQ2 potassium channel; O88943; AID 2156; 310,000 compounds, 1.1% hits; CHO-K1 KCNQ2, FluxOR thallium flux, 20 min; stronger effect = lower value; B-score at 10 µM;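 active means fluorescence ratio B-score at most minus 3 library SDs, with starting brightness B-score within 2 library SDs, cut at about -5.5 in these data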
Target sequence (O88943 whole entry, looked up): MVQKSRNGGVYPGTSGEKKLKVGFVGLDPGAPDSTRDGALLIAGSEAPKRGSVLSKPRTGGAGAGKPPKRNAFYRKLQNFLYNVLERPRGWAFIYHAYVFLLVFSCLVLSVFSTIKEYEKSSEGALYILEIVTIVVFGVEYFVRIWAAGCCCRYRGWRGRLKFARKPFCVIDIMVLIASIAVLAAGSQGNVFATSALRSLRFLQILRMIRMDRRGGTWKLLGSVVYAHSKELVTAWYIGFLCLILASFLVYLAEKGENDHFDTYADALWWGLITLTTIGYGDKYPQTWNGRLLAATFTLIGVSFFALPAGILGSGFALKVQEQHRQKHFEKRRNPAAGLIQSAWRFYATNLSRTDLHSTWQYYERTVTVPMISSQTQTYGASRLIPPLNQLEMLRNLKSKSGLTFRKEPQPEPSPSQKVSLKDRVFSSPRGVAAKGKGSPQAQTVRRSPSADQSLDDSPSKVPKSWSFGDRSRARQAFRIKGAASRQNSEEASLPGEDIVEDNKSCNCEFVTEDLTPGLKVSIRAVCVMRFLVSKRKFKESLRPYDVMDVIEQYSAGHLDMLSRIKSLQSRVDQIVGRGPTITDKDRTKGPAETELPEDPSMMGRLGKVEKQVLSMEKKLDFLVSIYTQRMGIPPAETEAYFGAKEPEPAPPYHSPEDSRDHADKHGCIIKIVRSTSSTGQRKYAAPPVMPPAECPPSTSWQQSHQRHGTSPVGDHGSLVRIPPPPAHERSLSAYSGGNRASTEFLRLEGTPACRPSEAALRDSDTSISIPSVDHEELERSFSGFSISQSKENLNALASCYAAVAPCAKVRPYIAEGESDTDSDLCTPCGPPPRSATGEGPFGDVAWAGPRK
KCNQ2 enhance – KCNQ2 (rat) channel potentiation. AID 2239. B-score at 10 µM. O88943. CHO-K1 KCNQ2, FluxOR thallium flux fluorescence; stronger effect = higher value. 310,000 compounds, 0.54% hits;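 active means fluorescence ratio B-score at least 3 SD of library B-scores, with initial fluorescence B-score within 3 of them, cut at about 5.3 in these data; same plate scores as AID 2156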;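 further: B-score of peak minus minimum over baseline fluorescence ratio after K+ and Tl+ stimulus; positive B-score means potentiation of KCNQ2 with more thallium influx and brighter signal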
Numbers without * were called inactive; i = inactive; · = not tested or not shown.

SMILES	KCNQ2 inh	KCNQ2 enhance
O=C1c2ccccc2NC(c2ccccc2)N1Cc1ccco1 (configuration not stated)	i	·
O=c1c2[nH]c3ccccc3c2ncn1CCC1=CCCCC1	i	·
COc1ccc(CCC(=O)Nc2ccc(S(=O)(=O)N3CCOCC3)cc2)cc1	i	·
O=C(OC(C(=O)Nc1ccc(Cl)c(C(F)(F)F)c1)c1ccccc1)C1=COCCO1 (configuration not stated)	i	·
Cn1nc(-c2ccccc2)c(C#N)c1Sc1cccc(Cl)c1	-8.14*	-8.14
COC(=O)CSc1nc(C2CC2)cc(C(F)(F)F)c1C#N	i	0.01
COCCN(CC(=O)NC1CCCCC1)C(=O)c1csnn1	i	0.57
C/C(=N\Nc1nc(C)c(C)s1)c1ccc([N+](=O)[O-])cc1	i	5.37*
CCC(CC)C1C(C#N)=C(N)Oc2cc(C)oc(=O)c21 (configuration not stated)	i	0.34
O=C(CNC(=O)c1nc[nH]c1C(=O)N1CCc2ccccc2C1)OCc1ccccc1	-5.57*	-5.57
CC1CCN(C(=O)COc2ncnc3ccccc23)CC1	i	0.45
CC(C)OC(=O)C(C)(C)Oc1ccc(C(=O)c2ccc(Cl)cc2)cc1	-8.13*	-8.13
O=C(CSc1nnc(CNC(=O)c2ccco2)o1)Nc1cccc(Cl)c1	i	·
COc1ncccc1C(=O)N1CCCC(C(=O)c2cc(F)ccc2F)C1 (configuration not stated)	i	0.33
CCOC(=O)c1cnn(-c2ccccc2)c1-n1cccc1C(=O)C(=O)Nc1ccccc1C(F)(F)F	-6.99*	-6.99
COc1ccc(C(CNC(=O)c2oc3cc(C)c(Cl)cc3c2C)N2CCCCC2)cc1 (configuration not stated)	-5.79*	-5.79
Cc1cccc(-c2nc(CS(=O)CC(=O)N3CCc4ccccc4C3)c(C)o2)c1 (configuration not stated)	-7.77*	-7.77
COc1ccc(/C=N/Nc2nc(N3CCCC3)nc(N3CCCC3)n2)cc1	i	·
O=C(O)c1cc(N/N=C/c2cccc3ccccc23)ccc1Cl	i	1.82
C/C=C/c1ccc(OCCCCOc2ccccc2C(C)=O)c(OC)c1	-7.47*	-7.47
O=C(O)c1ccc(Cl)c(S(=O)(=O)NCc2ccco2)c1	i	·
Cc1sc2nc(-c3ccncc3)[nH]c(=O)c2c1-c1ccccc1	i	0.02
CCC1(c2ccccc2)C(=O)N(C(=O)OC(C)(C)C)N1C(=O)OC(C)(C)C (configuration not stated)	-6.53*	-6.53
Cc1nn(CCO)c2nc(-c3cccs3)cc(C(F)(F)F)c12	i	5.75*
CCOC(=O)N1CCC(NC(=O)c2cc(COc3ccc(F)cc3Cl)on2)CC1	i	·
SMILES	KCNQ2 inh	KCNQ2 enhance
CCc1cccc(NC2c3ccccc3C(=O)N2c2ccc(C)cn2)c1 (configuration not stated)	-7.55*	-7.55
CCc1ccc(C(=O)c2ccccc2C(=O)O)s1	i	·
CC(C)C(=O)N1CCN(c2ccccc2NC(=O)c2cccc3ccccc23)CC1	-7.29*	-7.29
Oc1ccc(Cl)cc1C1=NNC(c2cccs2)C1 (configuration not stated)	i	12.5*
CC1Cc2cc(/C(O)=C3/C(=O)C(=O)N(CCN4CCOCC4)C3c3ccc(C(C)C)cc3)ccc2O1 (configuration not stated)	i	0.09
CCOC(=O)C1CCN(C(=O)Cn2nc(CC)n3cccc3c2=O)CC1	i	·
COc1ccc(C2CC(c3ccccc3)=NN2C(=O)c2ccc(F)cc2)cc1 (configuration not stated)	i	0.66
NC(=NCCc1c[nH]c2ccccc12)NC(=O)c1ccc(Cl)cc1	-5.69*	-5.69
COc1cc(CNCCc2ccccc2F)ccc1OCc1ccc(Cl)nc1	i	0.04
OCCNCCNCc1ccccc1OCc1ccccc1	i	·
Cc1ccc(C(=O)N/C(=C/c2ccccc2F)C(=O)NCCCn2ccnc2)cc1	i	·
COc1ccccc1C(=O)Nc1ccc2c(C)cc(=O)oc2c1	i	1.01
CSCCC(NS(=O)(=O)c1cccs1)C(=O)NCc1ccc(C)cc1 (configuration not stated)	i	9.63*
CCOC(=O)c1cnn(-c2ccccc2)c1-n1cccc1C(=O)C(=O)N(CC)CC	i	0.3
O=C(NCc1ccc(Cl)cc1)c1noc2c1CCCC2	-6.47*	-6.47
Cc1ccccc1OCCC(=O)OCC(=O)c1c(N)n(CC(C)C)c(=O)n(C)c1=O	i	·
CCN(CCO)c1ncnc2c1sc1nc(C(C)C)c3c(c12)CC(C)(C)OC3	i	0.18
CCOC(=O)c1cc2c(=O)n3ccccc3nc2n(CCOC)c1=NC(=O)C(C)(C)C	i	9.69*
Cn1c(CN2CCCCC2)nc2cc(NC(=O)c3ccc(Cl)cc3)ccc21	i	0.01
COC(=O)c1ccc2c(=O)n3c(nc2c1)SCC(c1ccccc1)=N3	i	0.64
COc1cc(NS(=O)(=O)c2ccc(NS(=O)(=O)c3ccccc3)cc2)nc(OC)n1	i	0.31
Cc1cccn2c(=O)nc(SCC(=O)N3CC(C)OC(C)C3)nc12 (configuration not stated)	i	2.22
CCc1nn(C(C)C(=O)N2CCN(c3ccccc3)CC2)c(=O)c2cc3occc3n12 (configuration not stated)	i	0.9
CC1CCCCC1NC(=O)CCCn1c(=S)[nH]c2ccccc2c1=O (configuration not stated)	i	1.01
COc1ccc(Nc2ccc(Cl)nn2)cc1	i	0.66
SMILES	KCNQ2 inh	KCNQ2 enhance
Oc1c(Cl)cc(Cl)cc1CNn1cnnc1	i	·
C[C@@H](C(=O)NCCc1ccccc1)N1C(=O)N2CCc3c([nH]c4ccccc34)[C@@]2(C)C1=O	-9.14*	-9.14
O=C(CSc1nnnn1C1CCCC1)N1CCCc2ccccc21	i	·
CCOc1cc(N2CCOCC2)c(OCC)cc1NC(=O)CN1CCC(Cc2ccccc2)CC1	i	6.14*
O=C(Nc1ccc([N+](=O)[O-])cn1)c1cc(-c2cccc(Cl)c2)nc2ccccc12	-5.58*	-5.58
O=C(Cc1ccc(F)cc1)Nc1nccs1	i	·
Cc1ccc(OCCn2cc(/C=C(\C#N)C(=O)NCC3CCCO3)c3ccccc32)cc1 (configuration not stated)	i	1.09
CC1=C(C(=O)NCc2ccco2)C2(CCC(C)CC2)OC1=O (configuration not stated)	i	0.4
COc1cc(C(=O)Nc2nc3ccc(C)cc3s2)ccc1OCc1c(C)noc1C	i	0.03
CSc1nc(C)cc(Oc2ccc(OCCOc3ccccc3)nn2)n1	i	0.06
COc1ccc(S(=O)(=O)NCCSCc2ccccc2C)cc1Br	i	·
COc1ccccc1OCCNS(=O)(=O)c1ccc2oc3ccccc3c2c1	i	·
COc1ccc(CN(C)CC(=O)Nc2cccc3ccccc23)cc1F	-5.83*	-5.83
Cc1ccc(CN2CCN(/N=C/c3ccc(C(F)(F)F)cc3)CC2)c(C)c1	i	·
COc1ccc(-n2c(COc3ccccc3)nnc2SCc2ccc(C#N)cc2)cc1	i	0.05
CC(=O)NC1=C(NC2CCS(=O)(=O)C2)C(=O)c2ccccc2C1=O (configuration not stated)	i	6.08*
